Assay outcomes: PubChem BioAssay, National Center for Advancing Translational Sciences (NCATS)
Sfp inh – qHTS Assay for Inhibitors of Bacillus subtilis Sfp phosphopantetheinyl transferase (PPTase); Biochemical Sfp PPTase activity, qHTS; Potency, µM, without a hit: largest response in the series, negative = inhibition, usual class: inhibitors; AID 1490, 2009; actives 3.5% (n = 310,000); active = well fitted curve in the direction sought with a large enough effect; inconclusive = small, poorly fitted or top-dose-only effect, or another doubt; inactive = no such curve, though single readings can be large; an effect the other way counts as inactive or inconclusive;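 also: the enzyme is Sfp with the accession as filed and its product quenches rhodamine fluorescence; potency is read from the fitted curve at half-maximal effect; 0% = enzyme reaction without inhibitor and -100% = no enzyme wells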
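Buffer: 50 mM Hepes-Na pH 7.6, 10 mM MgCl2, 0.01% Nonidet P-40, 0.01% BSA. Enzyme 15 nM, pre-exposed to compound 15 min; substrates then added and fluorescence change tracked over 30 min.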
NPSR antagonist – qHTS Assay for Antagonists of the Neuropeptide S Receptor: cAMP Signal Transduction. Q6W5P4. Potency, µM (top dose mostly 38.3 µM), for inactives: top-dose activity change, negative = inhibition, actives largely listed as inhibitors. actives 1% (n = 220,000). AID 1461, 2008. CHO-NPSR cells, cAMP TR-FRET, antagonist mode; active = well fitted curve in the direction sought with a large enough effect; inconclusive = small, poorly fitted or top-dose-only effect, or another doubt; inactive = no such curve, though single readings can be large; an effect the other way counts as inactive or inconclusive; also: potency is read from the fitted curve at half-maximal effect; nearly all actives have a fitted effect of over 50% in size
ALDH1A1 inh – qHTS Assay for Inhibitors of Aldehyde Dehydrogenase 1 (ALDH1A1); AID 1030, 2008; Potency, µM (highest dose often 75.3 µM), without a hit: at the top dose activity, negative = inhibition, usual class: inhibitors; actives 7.3% (n = 220,000); Purified ALDH1A1, NADH fluorescence, propionaldehyde substrate;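 also: potency is read from the fitted curve at half-maximal effect; plate controls were no enzyme wells and a reference inhibitor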
KDM4E inh – qHTS Assay for Inhibitors of Human Jumonji Domain Containing 2E (JMJD2E) | Lysine-specific demethylase 4E (Homo sapiens), B2RXH2 | JMJD2E catalytic domain, FDH-coupled NADH fluorescence (FDH is formaldehyde dehydrogenase) | Potency, µM (highest dose often 57.1 µM), without a hit: at the highest dose activity change, negative = inhibition, hits mostly inhibitors | actives 1.6% (n = 230,000) | AID 2147, 2009;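 also: potency is read from the fitted curve at half-maximal effect; 0% = wells with enzyme and -100% = buffer wells without enzyme; nearly all actives have a fitted effect of over 50% in size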
Target sequence (B2RXH2 1-337 limits assumed): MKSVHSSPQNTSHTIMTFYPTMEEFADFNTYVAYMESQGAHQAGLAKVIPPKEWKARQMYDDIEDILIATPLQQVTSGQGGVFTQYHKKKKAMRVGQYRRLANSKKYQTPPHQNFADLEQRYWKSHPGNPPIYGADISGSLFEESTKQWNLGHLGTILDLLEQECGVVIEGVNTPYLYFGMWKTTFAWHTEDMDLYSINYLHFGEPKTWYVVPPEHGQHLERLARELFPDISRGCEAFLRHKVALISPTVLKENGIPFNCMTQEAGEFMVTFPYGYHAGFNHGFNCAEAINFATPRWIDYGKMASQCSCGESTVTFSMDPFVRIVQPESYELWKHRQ
RGS12 GoLoco inh – qHTS Assay for Inhibitors of RGS12 GoLoco Motif Activity (Red Fluorophore). Guanine nucleotide-binding protein G(i) subunit alpha-1 (Homo sapiens), P63096. Gai1:RGS12 GoLoco peptide FP, rhodamine, 10 min. Potency, µM (top dose mostly 61.6 µM), without a hit: at the highest dose activity, negative = inhibition, most hits filed as inhibitors. actives 0.44% (n = 230,000). AID 880, 2007; active = well fitted inhibition curve with a large enough effect, not every such curve was filed as active; inactive = no such curve, though single readings can be large or run the other way; also: potency is read from the fitted curve at half-maximal effect; nearly all actives have a fitted effect of over 30% in size
FBPA coupling cs – qHTS Assay for Inhibitors of Fructose-1,6-bisphosphate Aldolase from Giardia Lamblia: Coupling assay counterscreen. actives 0.67% (n = 290,000). activity change, negative = inhibition, % at 58.2 µM, hits read low. AID 2472, 2010. coupling enzyme system counterscreen, AmpLite Red fluorescence; in the data active = activity change below about -30%
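Counterscreen of the coupled detection system alone, without aldolase: glyceraldehyde-3-phosphate coupling enzymes plus AmpLite Red readout. Compounds at 57.5 uM final, 10 min RT preincubation, 20 min RT reaction, fluorescence 525/598 nm.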
* hit, by the source's call; u = inconclusive; x = no result given; [ ] = dose if it differs, or a comment. Hits are enriched below; roughly 8.5% of the tested compounds scored in any of these assays. Unless noted, calls follow the shape of the dose curve; as a rule, active = well fitted inhibition curve with a large enough effect (not every such curve was filed as active); inconclusive = small, poorly fitted or top-dose-only effect, or another doubt; inactive = no such curve, though single readings can be large or run the other way. Unless noted, % is scaled to controls: 0 for no effect and ±100 for the full control effect.

SMILES	Sfp inh	NPSR antagonist	ALDH1A1 inh	KDM4E inh	RGS12 GoLoco inh	FBPA coupling cs
CC[C@@H]1OC(=O)[C@H](C)[C@H](O[C@@H]2C[C@](C)(OC)[C@H](O)[C@H](C)O2)[C@H](C)[C@H](O[C@@H]2O[C@@H](C)C[C@@H](N(C)C)[C@@H]2O)[C@](C)(O)C[C@H](C)C(=NOCOCCOC)[C@H](C)[C@H](O)[C@]1(C)O	36%	x	-7%[20.9 µM]	-1%[25.5 µM]	4%[21.6 µM]	2
CSc1ccc(N=Nc2c(C)[nH]n(C)c2=O)cc1	-4%	30%	-1%	-1%	13%	1
Cc1cc(/C(N)=N/OC(=O)Nc2ccc(Cl)cc2)no1	5%	17%	x	5%	5%	0
CN(C)c1nc(N/N=C/c2c[nH]c3ccccc23)nc(N2CCOCC2)n1	8%	9%	19µM*	0%	10%	3
Cc1nn(C)cc1C(=O)Nc1ccc2c(c1)OCCO2	50µM*	x	x	x	x	0
NS(=O)(=O)c1ccc(CCNC(=O)c2ccccc2-c2ccccc2)cc1	-2%	x	x	x	x	2
CC(C)CC(=O)Nc1nnc(S(=O)(=O)Nc2ccccc2)s1	5%	x	x	x	x	8
Cn1c(=O)n(CCC(=O)O)c2ccccc21	-6%	-1%[46.1 µM]	-12%	0%	5%	3
CC1(C)Cc2ccccc2C(NNC(=O)c2ccccn2)=N1	9%	-13%[46.1 µM]	6%	25µM*	-4%	-3
CC(=O)Nc1ccc(C2=NN(C)C(=NCc3ccccc3)SC2)cc1	-15%	-26%	2.8µM*	-8%	29%	-1
CC(C)Oc1nnnn1-c1ccccc1	22%	u	-1%	5%	3%	4
CCN(CC)S(=O)(=O)c1cc(NC(=O)c2cc([N+](=O)[O-])ccc2N2CCOCC2)ccc1C	16%	x	x	x	x	x
CC(=O)Nc1ncc2c(n1)CC(c1ccco1)CC2=O (stereo unspecified)	-10%	8%[46.1 µM]	-12%	-27%	4%	0
CCOC(=O)c1c(C)c(C(=O)NCc2ccc(OC)cc2)c(C)n1C	-9%	5%	7.9µM*	u	9%	2
COc1ccc(/C=N/NC(=O)c2ccc3c(c2)NC(=O)C(C)(C)O3)cc1OC	14%	x	x	x	x	0
O=C(Cn1nc2sc3ccccc3n2c(=O)c1=O)c1ccc(Cl)cc1	17%	-27%	x	-1%	6%	1
CCOc1ccccc1N1CCN(S(=O)(=O)c2cc(C)ccc2OC)CC1	0%	5%	-17%	-26%	9%	0
CCSc1nc2ccccc2n1C(=O)/C=C/c1ccc(OC)c(OC)c1	56µM*	-59%	-10%	u	-16%	3
O=C(OCc1cnc(Cl)s1)c1ccccc1Cl	11%	-7%[46.1 µM]	-3%	6%	3%	-3
COC(=O)c1cc(NC(=O)Cn2c(=O)oc3ccccc32)cc(C(=O)OC)c1	-16%	x	x	x	x	-3
O=[N+]([O-])c1cccc(C(=S)N2CCN(c3ccccc3F)CC2)c1	-20%	-16%	22µM*	-4%	-4%	2
COc1ccc(N(CC(=O)NCCSCc2ccco2)S(=O)(=O)c2ccccc2)cc1	-17%	6%	u	-15%	5%	0
Cc1ccc(NC(=O)/C=C/C(=O)O)c([N+](=O)[O-])c1	12%	23%	18µM*	7%	-3%	11
CNc1ccc(O)cc1	x	x	2.2µM*	x	5.6µM*	x
CCCN1CCOC(CC(=O)Nc2ccc([N+](=O)[O-])cc2)C1=O (stereo unspecified)	3%	0%	8.9µM*	-2%	-9%	1
